For 40 sequences, PBM binding z-score results are on record in the supplement of paper PMC6555819.

One experiment relates to LXRa homodimer (NR concentration 270 nM). Nature of the experiment: PBM binding z-score (relative to random genomic background probes); higher = stronger binding; sequences stand for … in GC…GCGATTGACAGCGTAGAATGAAGG
The procedure, abridged:
(§1)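 Binding buffer was PBS pH 7.4 with 2% milk, 0.02% Triton X-100, 1 mM DTT, 0.2 mg/mL BSA and 0.4 mg/ml salmon testes DNA. In it, ligand-free nuclear receptor dimers were incubated 1 h on custom Agilent 4×180K protein-binding microarrays carrying double-stranded probes. Antibodies against each partner (one per run) detected binding, and z-scores were calculated against random background probes after regression normalization of scanned fluorescence.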
AAATGTAGGTTATCGGGTCATTCAGTTTGCGCAT: the PBM binding z-score was 1.81.

Regarding TCTTGTAGATCAACAGGAGGTAAAGAAAGATCGA, the PBM binding z-score is -0.569.

Consider CCTTACGGGTCACGAGGTTATGGCACGACGAGCG, for which the PBM binding z-score is 0.195.

CCTCGGAGGACAGAAGATCAGAGCTGTCCGCTTT: the PBM binding z-score was -0.602.

Take TTACCAAGGCGAGCTGAGGTCGTTGATCCAACTC: the PBM binding z-score is -0.362.

TCTAGTAGATCAGCAGGTTAAGAAAGCTGGCCAA had a PBM binding z-score of -0.552.

GCGACTGGGGCATCAGCAGGTTACGATAACTTAA returned a PBM binding z-score of -0.449.

As to CGAACTAGGTCATCCAGGACAGTAAATACATTGA, the PBM binding z-score came out at 0.899.

ACTATTAGTTGAGACGAAGGCAACCGATAGGTTG displayed a PBM binding z-score of -0.315.

Sequence TCGAGTTGGTTAGTCGGGGCATTCAGCCAACATA showed a PBM binding z-score of -0.453.

Take TAGCCTAGGTCATTCAGGGGCCTGTATAGAAAGC: the PBM binding z-score was 0.422.

TAGCCAAGGTCATGGGCCAGTATACCACGCGAAC displayed a PBM binding z-score of 0.809.

As to TCTAGTTGGGCACGGAGGTCACACACGACGGGTA, the PBM binding z-score amounted to 1.6.

On to ATCTCTAGGTAAAGTACAGTGAAAGATCGATAGA, for which the PBM binding z-score stood at 0.207.

For GTACCAAGATGAATAGGTCGTTGATGAGTAGGCG, the PBM binding z-score was -0.17.

For the sequence CGAACTAGGTCCGAACAGGACAGTGAAGGATGAT, the PBM binding z-score was -0.619.

Take CTCGAAAGGTCGTTCTCAGGTGAGTATACCAAAC: the PBM binding z-score turned out to be 1.08.

CAAACTAAGTCAAGGTCAAAGTCGGTTTGTGCCA: the PBM binding z-score is 5.4.

GTTGCTAGGTCAGGTTGGTCAGCTAACGGGTACG had a PBM binding z-score of 0.459.

Take CCAACGAGGGCATGAGTTGATAGCAAATGCCGAT: the PBM binding z-score is -0.411.

In the case of TCTTGTAGATCGGCAGGTTAAGAAAGCTGGCCAA, the PBM binding z-score is -0.48.

In the case of TCGAGTAGGTTAGGGGCATTCAAAATGGCGTCGA, the PBM binding z-score was -0.23.

TAGCCTAGGTCATTCAGGGGCCAGTCTAGAAAGC gave a PBM binding z-score of 0.514.

TCTCCTAGGTCAGTTGGTCAGCTAACGAGCTGCC yielded a PBM binding z-score of 0.111.

Regarding ATCGAAAGGTCGTGAGGTGAGTGTACAGAAAGGC, the PBM binding z-score is 0.411.

Take CGTCAAAGTTCAAGGTAACGGAACAGAAAGCAGC: the PBM binding z-score was 2.26.

Turning to ACTATTAGTTGAGACGAGGGCAAACGATAGGTTG, the PBM binding z-score was 0.35.

On to TCGAGTAGGTTAGGGGCTTTCAGAATGGCGTCGA, for which the PBM binding z-score is -0.23.

CGAGCTAGGTCAAGGACAGTGAATCTCCGCACGC came in with a PBM binding z-score of -0.283.

In the case of ATCTCTAGGTAAGAAGTTCAGTGAAAGAGAGGAC, the PBM binding z-score came out at 0.243.

The sequence TTACCAAGGGGAGCTGAGGTCGTTGATCCAACTC displayed a PBM binding z-score of -0.107.

ACAGACAGTTGAGTGAAGGTAACTCAGCTGGACG gave a PBM binding z-score of -0.198.

As to TCTCGGAGGACACGTAAGGTCAGAGCTCGACATC, the PBM binding z-score came out at 1.46.

Sequence ATCTCTAGGTAACAAGTTAAGTGAAAGAGAGGAC returned a PBM binding z-score of 0.231.

Take CTCGAAAAGTCGTGCTCAGGTGAGTATACCAAAC: the PBM binding z-score is -0.0855.

In the case of TGAATGAGGTTATAAGCTCAGGGAACGTTGCAAA, the PBM binding z-score was -0.535.

AGAATGAGGTTATAAAGATCAGGGAATTGCGGTC gave a PBM binding z-score of 0.315.

CAAACTAGGTCACCGGAAGGTCAACGTCCGCATG had a PBM binding z-score of 4.21.

ATAGGTAGGTTAGCTGGGGTCATTCAGACTAGGC returned a PBM binding z-score of 2.97.

As to TCTATTAGTTGACTAGGGCAACCGAAACAGCGGA, the PBM binding z-score is -0.0763.

The test system of a further experiment is LXRb:RXRa (NR concentration 270 nM, RXRa partner concentration 90 nM). Described as above. In a few lines:
as §1
The sequence AAATGTAGGTTATCGGGTCATTCAGTTTGCGCAT gave a PBM binding z-score of 2.9.

On to TCTTGTAGATCAACAGGAGGTAAAGAAAGATCGA, for which the PBM binding z-score was -0.104.

The sequence CCTTACGGGTCACGAGGTTATGGCACGACGAGCG returned a PBM binding z-score of 3.8.

Sequence CCTCGGAGGACAGAAGATCAGAGCTGTCCGCTTT displayed a PBM binding z-score of -0.91.

In turn, TTACCAAGGCGAGCTGAGGTCGTTGATCCAACTC yielded a PBM binding z-score of 0.482.

The sequence TCTAGTAGATCAGCAGGTTAAGAAAGCTGGCCAA returned a PBM binding z-score of 0.373.

GCGACTGGGGCATCAGCAGGTTACGATAACTTAA displayed a PBM binding z-score of 0.641.

As for CGAACTAGGTCATCCAGGACAGTAAATACATTGA, the PBM binding z-score came out at 2.36.

Consider ACTATTAGTTGAGACGAAGGCAACCGATAGGTTG, for which the PBM binding z-score was -0.554.

TCGAGTTGGTTAGTCGGGGCATTCAGCCAACATA yielded a PBM binding z-score of 0.513.

TAGCCTAGGTCATTCAGGGGCCTGTATAGAAAGC displayed a PBM binding z-score of 2.66.

The sequence TAGCCAAGGTCATGGGCCAGTATACCACGCGAAC had a PBM binding z-score of 4.45.

In turn, TCTAGTTGGGCACGGAGGTCACACACGACGGGTA gave a PBM binding z-score of 2.66.

In the case of ATCTCTAGGTAAAGTACAGTGAAAGATCGATAGA, the PBM binding z-score stood at 0.131.

GTACCAAGATGAATAGGTCGTTGATGAGTAGGCG displayed a PBM binding z-score of -0.161.

For CGAACTAGGTCCGAACAGGACAGTGAAGGATGAT, the PBM binding z-score was -1.

The sequence CTCGAAAGGTCGTTCTCAGGTGAGTATACCAAAC had a PBM binding z-score of 3.68.

Sequence CAAACTAAGTCAAGGTCAAAGTCGGTTTGTGCCA displayed a PBM binding z-score of 4.15.

GTTGCTAGGTCAGGTTGGTCAGCTAACGGGTACG displayed a PBM binding z-score of 0.947.

In turn, CCAACGAGGGCATGAGTTGATAGCAAATGCCGAT gave a PBM binding z-score of -0.153.

Turning to TCTTGTAGATCGGCAGGTTAAGAAAGCTGGCCAA, the PBM binding z-score stood at 0.25.

The sequence TCGAGTAGGTTAGGGGCATTCAAAATGGCGTCGA yielded a PBM binding z-score of 1.22.

The sequence TAGCCTAGGTCATTCAGGGGCCAGTCTAGAAAGC showed a PBM binding z-score of 2.84.

TCTCCTAGGTCAGTTGGTCAGCTAACGAGCTGCC showed a PBM binding z-score of 1.26.

Sequence ATCGAAAGGTCGTGAGGTGAGTGTACAGAAAGGC came in with a PBM binding z-score of 3.06.

CGTCAAAGTTCAAGGTAACGGAACAGAAAGCAGC returned a PBM binding z-score of 3.12.

ACTATTAGTTGAGACGAGGGCAAACGATAGGTTG had a PBM binding z-score of 0.169.

TCGAGTAGGTTAGGGGCTTTCAGAATGGCGTCGA yielded a PBM binding z-score of 0.6.

In the case of CGAGCTAGGTCAAGGACAGTGAATCTCCGCACGC, the PBM binding z-score came to 1.22.

With ATCTCTAGGTAAGAAGTTCAGTGAAAGAGAGGAC, the PBM binding z-score was 0.366.

Consider TTACCAAGGGGAGCTGAGGTCGTTGATCCAACTC, for which the PBM binding z-score was found to be 0.623.

Sequence ACAGACAGTTGAGTGAAGGTAACTCAGCTGGACG had a PBM binding z-score of -0.473.

TCTCGGAGGACACGTAAGGTCAGAGCTCGACATC yielded a PBM binding z-score of 2.1.

For ATCTCTAGGTAACAAGTTAAGTGAAAGAGAGGAC, the PBM binding z-score turned out to be 0.236.

CTCGAAAAGTCGTGCTCAGGTGAGTATACCAAAC yielded a PBM binding z-score of 0.084.

Consider TGAATGAGGTTATAAGCTCAGGGAACGTTGCAAA, for which the PBM binding z-score was 1.01.

AGAATGAGGTTATAAAGATCAGGGAATTGCGGTC: the PBM binding z-score stood at 1.17.

CAAACTAGGTCACCGGAAGGTCAACGTCCGCATG: the PBM binding z-score worked out at 4.6.

Sequence ATAGGTAGGTTAGCTGGGGTCATTCAGACTAGGC had a PBM binding z-score of 4.81.

In turn, TCTATTAGTTGACTAGGGCAACCGAAACAGCGGA came in with a PBM binding z-score of 0.429.
